This is a sample that favours compounds with a hit; in the whole collection about 1.5% have one here.
CRFBP-R2 block: antagonists of CRF-BP/CRF-R2 complex, primary screen, cell-based, HEK293, calcium dye fluorescence, uHTS. CRF-induced calcium fluorescence. inhibition, % at 11.8 µM. 350,000 compounds, 0.59% hits;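 active = inhibition of the ligand-induced calcium signal above about 50% at the single tested concentration, limit read from the data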
V-ATPase pH: regulators of yeast V-ATPase proton pumping, primary screen, pHLuorin cytosolic pH fluorescence. S. cerevisiae. response, % at 10 µM. 350,000 compounds, 0.37% hits. AID 504577, 2011; in the data active = response mostly above about 7.3%, no sharp cut-off; inactive = mostly below about 5.4%; also: actives read high
NTR1 agonist: agonists of human NTR1, primary screen, imaging, U2OS cells, beta-arrestin-GFP, high content | NTR1-U2OS beta-arrestin-GFP spot imaging, agonist mode | Neurotensin receptor type 1 (Homo sapiens), P30989 | activation, % at 20 µM | AID 493036, 2011 | 330,000 compounds, 0.17% hits;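 active = activation at or above 40% of the spot to cytoplasm intensity ratio, with at least 20 cells analyzed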
Target sequence (P30989 whole entry, looked up): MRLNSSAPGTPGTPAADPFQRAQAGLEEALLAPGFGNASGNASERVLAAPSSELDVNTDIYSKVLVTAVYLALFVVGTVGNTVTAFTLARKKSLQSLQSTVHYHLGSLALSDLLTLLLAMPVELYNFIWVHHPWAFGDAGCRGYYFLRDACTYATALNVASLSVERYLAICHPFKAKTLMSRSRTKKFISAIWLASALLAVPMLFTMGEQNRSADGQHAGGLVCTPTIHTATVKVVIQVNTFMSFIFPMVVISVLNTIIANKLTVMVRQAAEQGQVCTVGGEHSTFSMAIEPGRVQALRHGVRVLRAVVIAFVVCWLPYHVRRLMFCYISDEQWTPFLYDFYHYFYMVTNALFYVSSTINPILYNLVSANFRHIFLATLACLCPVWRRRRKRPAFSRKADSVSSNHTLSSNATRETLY
CRFBP-R2 agonist: agonists of CRF-BP/CRF-R2 complex, primary screen, cell-based, HEK293, calcium dye fluorescence, uHTS; activation, % at 13.2 µM; calcium dye fluorescence (FLIPR); percent of saturating CRF peptide response; CRF-binding protein / CRF receptor 2 complex (human); 350,000 compounds, 0.46% hits;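 active = activation of at least 50%, plus an integration ratio under a set limit after plate pattern correction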
Each line names hits and unclear results; the compound was inactive in the other large screens.

CC(=O)c1ccc(NC(=O)N2C[C@H]3C[C@@H](C2)c2cccc(=O)n2C3)cc1	none
COc1cccc(CNC(=O)CCC(=O)N2C[C@H]3C[C@H](C2)c2cccc(=O)n2C3)c1OC	none
CCOc1ccc(-n2c(O)c(/C=C3\C=Nc4ccccc43)c(=O)[nH]c2=O)cc1	CRFBP-R2 agonist 108
CCC1CN2CCc3cc(OC)c(OC)cc3C2CC1CC1NCCc2c1[nH]c1ccc(O)cc21 (centres undefined)	CRFBP-R2 block 51 (no result: NTR1 agonist)
O=C1NC(=S)NC(=O)C1Cc1ccccc1O	none (no result: NTR1 agonist)
COc1ccc2c(c1OC)CN1CCc3cc4c(cc3[C@H]1C2)OCO4	none
Cc1nn(Cc2ccccc2)c(Cl)c1C(=O)NC1CCCc2ccccc21 (centres undefined)	CRFBP-R2 block 90
Cc1ccc(/C=C2\C(=O)NC(=S)N(c3cccc(F)c3)C2=O)o1	none
CN(C)c1ccc(/C=C/[N+](=O)[O-])cc1	CRFBP-R2 agonist 101
Cc1ccc(N2C(=O)NC(=O)/C(=C\c3ccoc3)C2=O)cc1	V-ATPase pH 5.9, CRFBP-R2 agonist 54
Cc1ccc2c(c1)Oc1ccccc1N=C2	CRFBP-R2 block 65 (no result: NTR1 agonist)
CCN1C(=O)C(=Cc2ccc(N3CCOCC3)o2)C(=O)N(CC)C1=S	none
CCCC1(CC(C)CC)C(=O)NC(=O)NC1=O (centres undefined)	none (no result: NTR1 agonist)
CC(C)(CN)CC(=O)O	none
C=CCN1C(=O)/C(=C/c2ccc(Br)s2)C(=O)NC1=S	none
CN1C(=O)C(=Cc2ccc(N3CCOCC3)o2)C(=O)N(C)C1=S	CRFBP-R2 agonist 239
COC(=O)C1=C(C(=O)OC)SC2(S1)C(C(=O)OC)=C(C(=O)OC)Sc1c2ssc1=O	none (no result: NTR1 agonist)
COC(=O)OCC12CCC(O1)C1(C)C(=O)OCC21 (centres undefined)	none
COC(=O)C12CCc3c(ccc4cc(OC)ccc34)C1=CC(=O)C2 (centres undefined)	CRFBP-R2 block 60 (no result: NTR1 agonist)
CCCCn1c(O)c(C(C)=NCCc2c[nH]c3ccccc23)c(=O)[nH]c1=O	none
C1CN(P2(N3CC3)=NP(N3CC3)(N3CC3)=NP(N3CC3)(N3CC3)=N2)CCO1 (centres undefined)	none (no result: NTR1 agonist)
C=C(CC1CC(O)[C@]2(C)OC3CC4OC5C[C@]6(C)O[C@]7(C)CCC8OC9C[C@]%10(C)OC%11C(C)=CC(=O)OC%11CC%10OC9C[C@@H](C)C8OC7CC6O[C@]5(C)C/C=C\C4OC3CC2O1)C(=O)O (some centres undefined)	none
CN1C(=O)/C(=C/c2ccc(Cl)s2)C(=O)NC1=S	V-ATPase pH 25 (no result: NTR1 agonist)
CN1CCN(c2ccc(/C=C3\C(=O)NC(=S)N(c4cccc(Br)c4)C3=O)o2)CC1	CRFBP-R2 agonist 164
COc1ccc(OC)c(-n2c(O)c(/C=C3\C=Nc4ccccc43)c(=O)[nH]c2=O)c1	none
CC(C)(C)c1ccc(O)c(N=Cc2c(O)ccc3ccccc23)c1	CRFBP-R2 agonist 60
CC(=O)N1N=C2C3CCN(CC3)C2C1c1cccc2ccccc12 (centres undefined)	CRFBP-R2 agonist 81
O=C(C(=C1N(Cc2ccc(Cl)nc2)CCN1Cc1ccc(Cl)nc1)[N+](=O)[O-])C(Cl)Cl	CRFBP-R2 agonist 148
Cc1ccc2c(c1)CNc1ccccc1O2	none
CC1=C(C)CC2(C(=O)NC(=S)NC2=O)C(C)C1 (centres undefined)	CRFBP-R2 agonist 150 (no result: NTR1 agonist)
Cc1ncoc1C(=O)NCC1=C(c2ccc(S(C)(=O)=O)cc2)C[C@@H]2CC[C@H]1N2CCOc1ccccc1	none (no result: NTR1 agonist)
O=C(N/N=C/c1c(O)n(CCC2=CCCCC2)c(=S)[nH]c1=O)c1ccccc1	CRFBP-R2 block 55
Cn1cc(/C=C2\C(=O)NC(=O)N(c3ccccc3)C2=O)c2ccccc21	CRFBP-R2 agonist 115
O=C(/C=C/c1c[nH]c2ccccc12)c1c(O)n(CCc2ccccc2)c(=O)[nH]c1=O	CRFBP-R2 agonist 166
NC1CC2CCCCC2CC1(O)c1ccccc1 (centres undefined)	none (no result: NTR1 agonist)
CN1C(=O)C(=Cc2cn(CC(=O)N3CCCC3)c3ccccc23)C(=O)N(C)C1=O	none
CN(C)C1=NP(N(C)C)(N(C)C)=NC(c2ccccc2)=N1	CRFBP-R2 block 52
O=C(COc1ccccc1F)N1CCN(CCN2C(=O)c3cccc4cccc(c34)C2=O)CC1	CRFBP-R2 block 70
CN1C(=O)/C(=C/c2ccc(N3CCCCCC3)o2)C(=O)NC1=S	none
COCCN1C(=O)NC(=O)/C(=C\c2ccc(Br)cc2)C1=O	none
CCCCCCCCn1sccc1=O	V-ATPase pH 37
C[C@@H]1CN([C@H](C)CO)C(=O)CCCn2cc(nn2)CO[C@H]1CN(C)C(=O)Oc1cccc2ccccc12	none (no result: NTR1 agonist)
CN1C(=O)/C(=C\c2ccc(N3CCCCC3)o2)C(=O)NC1=S	CRFBP-R2 agonist 130
CC1(C)CSC(=NCc2ccccc2)N1	CRFBP-R2 agonist 191
CCC(=Nc1ccc2c(c1)CCC2)c1c(O)n(-c2ccc(OC)cc2)c(=O)[nH]c1=O	none
CCN1/C(=C/C=C/C2=[N+](CC)c3ccccc3C2(C)C)C(C)(C)c2ccccc21	CRFBP-R2 agonist 139 (no result: NTR1 agonist)
COC(=O)N1Cc2ccccc2-n2nncc2C1	none (no result: NTR1 agonist)
CCCCCn1c(NC(=O)c2ccco2)c(C(=O)OCC)c2nc3ccccc3nc21	V-ATPase pH 11
COc1ccc(-[n+]2c(-c3ccccc3)cc(-c3ccc(C)cc3)cc2-c2ccccc2)cc1	CRFBP-R2 agonist 82
COc1ccc(OC)c(N2C(=O)/C(=C/c3ccco3)C(=O)NC2=S)c1	none (no result: V-ATPase pH)
CCOc1ccc(N2C(=O)NC(=O)/C(=C\c3ccc(N4CCCCC4)o3)C2=O)cc1	CRFBP-R2 agonist 57
O=C(Nc1cc(Cl)cc(Cl)c1)N1Cc2ccccc2-n2nncc2C1	none (no result: NTR1 agonist)
c1ccc(N2[C@@H]3CC[C@H]2c2ccccc2C3)cc1	none (no result: NTR1 agonist)
COc1ccc2c(c1)C(NC(C)=O)CCc1cc(OC)c(OC)c(OC)c1-2 (centres undefined)	none (no result: NTR1 agonist)
CCCOC(=O)c1ccc(-[n+]2c(-c3ccccc3)cc(-c3ccccc3)cc2-c2ccccc2)cc1	NTR1 agonist 40
C[C@@H]1CN([C@@H](C)CO)C(=O)CCCn2nncc2CO[C@H]1CN(C)C(=O)Oc1ccccc1	none (no result: NTR1 agonist)
CC(C)c1ccc(C(c2c(O)c3ccccc3oc2=O)c2c(O)c3ccccc3oc2=O)cc1	CRFBP-R2 block 64 (no result: NTR1 agonist)
CCCC(C)n1[nH]c(=O)c2c1NC(=O)CSC2c1ccccc1 (centres undefined)	none
O=C(NC(=O)c1c(F)cccc1F)Nc1cc(Cl)c(F)c(Cl)c1F	none
COc1ccccc1N1CCN(Cc2c(F)cccc2Cl)CC1	CRFBP-R2 block 61
COc1ccccc1N1CCN(Cc2ccccc2)CC1	none
CCOC(=O)Cn1cc(C=C2C(=O)N(C)C(=O)N(C)C2=O)c2ccccc21	CRFBP-R2 agonist 66
COc1ccc(OC)c(N2C(=O)NC(=O)/C(=C/c3ccc([N+](=O)[O-])s3)C2=O)c1	V-ATPase pH 125

Bioassay records from PubChem BioAssay.
